MBD2 DNA inh: inhibitors of MBD2 binding to methylated DNA, primary screen, biochemical, TR-FRET, DNA-binding domain, human; MBD2 binding to methylated oligonucleotide; inhibition, % at 4.4 µM; Methyl-CpG-binding domain protein 2 (Homo sapiens), Q9UBB5; 0.31% of 370,000 active; in the data active = inhibition above about 13%
UHRF1 binding: UHRF1 methylated DNA binding inhibitors, primary screen, counter-screen for MBD2 inhibitor project, biochemical, TR-FRET, human UHRF1, single concentration. E3 ubiquitin-protein ligase UHRF1 (Homo sapiens), Q96T88. UHRF1 binding to methylated oligo. inhibition, % at 4.4 µM. 0.75% of 370,000 active. AID 687016, 2013; in the data active = inhibition above about 21%;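 note: UHRF1 SRA domain binding a hemimethylated CpG hairpin DNA probe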
Target sequence (Q96T88 whole entry, looked up, the tested form may be a part): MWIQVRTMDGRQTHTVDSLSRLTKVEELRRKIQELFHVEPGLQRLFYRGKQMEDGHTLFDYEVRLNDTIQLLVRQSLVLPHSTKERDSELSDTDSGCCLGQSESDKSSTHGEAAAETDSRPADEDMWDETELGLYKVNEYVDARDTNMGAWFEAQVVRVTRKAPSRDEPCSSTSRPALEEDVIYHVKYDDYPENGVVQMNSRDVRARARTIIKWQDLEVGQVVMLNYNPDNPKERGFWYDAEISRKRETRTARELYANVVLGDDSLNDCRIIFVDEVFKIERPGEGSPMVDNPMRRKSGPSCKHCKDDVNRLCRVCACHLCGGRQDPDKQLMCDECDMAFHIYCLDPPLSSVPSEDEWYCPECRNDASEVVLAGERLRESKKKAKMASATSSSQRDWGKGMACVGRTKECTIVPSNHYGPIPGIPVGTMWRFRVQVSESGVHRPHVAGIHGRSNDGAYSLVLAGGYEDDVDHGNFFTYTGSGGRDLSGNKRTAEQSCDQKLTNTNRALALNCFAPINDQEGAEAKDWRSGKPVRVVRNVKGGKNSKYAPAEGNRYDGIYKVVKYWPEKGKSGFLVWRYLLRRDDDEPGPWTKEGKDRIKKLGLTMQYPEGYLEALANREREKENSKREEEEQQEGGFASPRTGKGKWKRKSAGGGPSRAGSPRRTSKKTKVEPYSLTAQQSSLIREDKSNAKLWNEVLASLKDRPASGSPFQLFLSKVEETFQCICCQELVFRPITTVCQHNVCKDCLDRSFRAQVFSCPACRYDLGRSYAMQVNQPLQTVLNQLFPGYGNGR
LEDGF integ inh: blockers of LEDGF/p75-dependent integrase strand transfer – biochemical, TR-FRET, high throughput, primary screen; TR-FRET IN-LEDGF/p75 DNA integration, Eu/Cy5; AID 743269, 2014; inhibition, % at 3.7 µM; HIV-1 integrase (with human LEDGF/p75); 0.64% of 370,000 active;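 active = inhibition above the screen-wide mean plus 3 SD, cut at about 13% in these data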;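 note: signal is the Cy5 over europium emission ratio at 671 and 618 nm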
Casp6 inh: human caspase-6 inhibitors, primary screen, biochemical, VEID-R110 fluorescence, single point, set 2; AID 686996, 2013; P55212; inhibition, % at 12.5 µM; purified caspase-6, Z-VEID-R110 cleavage fluorescence; 0.53% of 350,000 active;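 active = mean inhibition across replicates at least about 35%, with every replicate also reaching that limit, limit read from the data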
IN multimer up: HIV-1 IN multimer formation enhancers, counter-screen for LEDGF/p75 integration inhibitor project, biochemical, TR-FRET; shares compounds with LEDGF integ inh; TR-FRET HIV-1 integrase multimerization; activation, % at 7.7 µM; 17% of 2,000 active; AID 1053131, 2014; in the data active = activation above about 8.9%
TR-FRET interf: TR-FRET optical interference artefacts, confirmation, artefact control for LEDGF/p75-dependent integration inhibitor project, biochemical, HIV-1 IN multimerization; 2,000 tested, under 10 active; inhibition, % at 7.7 µM; TR-FRET optical interference counterscreen; shares compounds with LEDGF integ inh;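 active = inhibition above the mean over all tested compounds plus 3 SD, which no compound reached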
LEDGF integ conf: inhibitors of HIV-1 IN-LEDGF/p75 DNA integration, confirmation, biochemical, TR-FRET; shares compounds with LEDGF integ inh; TR-FRET LEDGF/p75-dependent HIV-1 integration; inhibition, % at 3.7 µM; 36% of 2,000 active; in the data active = inhibition above about 14%
Each line names hits and unclear results; the compound was inactive in the other large screens (follow-up assays come after a bar, where shown). Shown are actives, neighbours in structure and some others; about 1.4% of the full set was active somewhere.

CN1C2CCC1/C(=C/c1cccn1C)C(=O)/C2=C\c1cccn1C	LEDGF integ inh 14 | IN multimer up inactive | TR-FRET interf inactive | LEDGF integ conf inactive
O=C(COc1ccccc1)NCc1nnc(SCC(=O)Nc2nccs2)n1-c1ccccc1	none
COc1cc(CNc2ncnc3c2ncn3[C@H]2CN(Cc3cccc(C(F)(F)F)c3)C[C@@H](COC(C)=O)O2)cc(OC)c1OC	LEDGF integ inh 38 | IN multimer up inactive | TR-FRET interf inactive | LEDGF integ conf inactive
O=S(=O)(O)c1ccc(O)c2cc(Nc3ccccc3)ccc12	MBD2 DNA inh 70, UHRF1 binding 92, LEDGF integ inh 87 (no result: Casp6 inh) | IN multimer up 66 | TR-FRET interf inactive | LEDGF integ conf 77
O=C(CC1CS(=O)(=O)CC1CC(=O)Oc1ccccc1F)Oc1ccccc1F (configuration not stated)	LEDGF integ inh 24 | IN multimer up inactive | TR-FRET interf inactive | LEDGF integ conf inactive
O=C(CSc1c2c(nc3cc(Cl)ccc13)CCCC2)NCCN1CCOCC1	none
CC(=O)Nc1ccc(-c2ccnc3c2CC(C(=O)Nc2cccc(N(C)C)c2)O3)cc1 (configuration not stated)	LEDGF integ inh 24 | IN multimer up inactive | TR-FRET interf inactive | LEDGF integ conf inactive
CC(=O)Nc1cc(C(F)(F)F)ccc1Oc1cccc(Br)c1	LEDGF integ inh 16 (no result: Casp6 inh) | IN multimer up inactive | TR-FRET interf inactive | LEDGF integ conf inactive
CCc1ccc(S(=O)(=O)/N=C2\C=C(Nc3cccc(C(=O)O)c3)C(=O)c3ccccc32)cc1	LEDGF integ inh 47, Casp6 inh 100 | IN multimer up inactive | TR-FRET interf inactive | LEDGF integ conf 74
Nc1nc(SCC(=O)N2N=C3/C(=C/c4ccco4)CCCC3C2c2ccco2)n[nH]1 (configuration not stated)	LEDGF integ inh 18 (no result: Casp6 inh) | IN multimer up inactive | TR-FRET interf inactive | LEDGF integ conf inactive
Cc1ccnc(NC(=S)NC(=O)/C=C/c2ccco2)c1	LEDGF integ inh 16 (no result: Casp6 inh) | IN multimer up inactive | TR-FRET interf inactive | LEDGF integ conf inactive
CN1CCN(C2CN(Cc3cn(Cc4cccc(C(F)(F)F)c4)nn3)S(=O)(=O)C2)CC1 (configuration not stated)	none
CCOc1ccc(N=Cc2ccc([N+](=O)[O-])cc2)c(O)c1	LEDGF integ inh 20 | IN multimer up 11 | TR-FRET interf inactive | LEDGF integ conf inactive
Cc1[nH]c2ccccc2c1/C=N/Nc1nncn1N	LEDGF integ inh 74 | IN multimer up inactive | TR-FRET interf inactive | LEDGF integ conf inactive
Cc1cc(NS(=O)(=O)c2ccc(NC(=O)COc3ccccc3C(C)(C)C)cc2)no1	none
CO[C@H]1CN(C)C(=O)c2cc(NC(=O)NC(C)C)ccc2OC[C@@H](C)N(C)C[C@H]1C	none (no result: MBD2 DNA inh, UHRF1 binding, LEDGF integ inh)
CC(=O)NC(=S)Nc1ccc(NC(=S)NC(=O)/C=C/c2ccco2)cc1	none
CCOc1ccccc1N(CC(=O)O)S(=O)(=O)c1ccccc1	none (no result: Casp6 inh)
O=C(/C=C/c1ccco1)NC1CCCC1	none
CCCN1C[C@@H](C)[C@@H](OC)CN(C)C(=O)c2ccc(NC(=O)Nc3ccccc3F)cc2OC[C@H]1C	none (no result: MBD2 DNA inh, UHRF1 binding, LEDGF integ inh)
Cc1cc2c(c(=O)o1)C(c1ccc([N+](=O)[O-])o1)C(C#N)=C(N)O2 (configuration not stated)	LEDGF integ inh 15 | IN multimer up inactive | TR-FRET interf inactive | LEDGF integ conf inactive
O=C(O)C1Nc2c(O)cccc2C2C=CCC12 (configuration not stated)	MBD2 DNA inh 37, UHRF1 binding 74, LEDGF integ inh 70, Casp6 inh 92 | IN multimer up 8.9 | TR-FRET interf inactive | LEDGF integ conf 77
O=C1C(Nc2ccc(O)cc2)=C/C(=N/S(=O)(=O)c2cccs2)c2ccccc21	LEDGF integ inh 55, Casp6 inh 99 | IN multimer up inactive | TR-FRET interf inactive | LEDGF integ conf 70
C/C(=C\C(=O)c1ccc(F)cc1)Nc1ccc(N2CCOCC2)cc1	LEDGF integ inh 23 (no result: Casp6 inh) | IN multimer up inactive | TR-FRET interf inactive | LEDGF integ conf inactive
O=C(O)CCc1ccc(-c2ccccc2)n1CC(=O)O	none (no result: Casp6 inh)
CN1C2CCC1/C(=C\c1ccc(F)cc1)C(=O)/C2=C/c1ccc(F)cc1	none (no result: Casp6 inh)
Oc1ccc(C=Nc2cccc3ncccc23)c(O)c1	LEDGF integ inh 16 (no result: Casp6 inh) | IN multimer up 17 | TR-FRET interf inactive | LEDGF integ conf 22
C[C@H](CO)N1C[C@H](C)[C@@H](CN(C)C(=O)c2ccncc2)OCCCC[C@H](C)Oc2ccc(NC(=O)c3ccncc3)cc2C1=O	none (no result: MBD2 DNA inh, UHRF1 binding, LEDGF integ inh)
Cc1ccc(S(=O)(=O)/N=C2/NC(=O)/C(=C/c3ccc(Br)o3)S2)cc1	MBD2 DNA inh 25, UHRF1 binding 81, LEDGF integ inh 38 (no result: Casp6 inh) | IN multimer up inactive | TR-FRET interf inactive | LEDGF integ conf inactive
CCCCC(=O)Nc1cccc(NC(=O)CC)c1	LEDGF integ inh 25 (no result: Casp6 inh) | IN multimer up inactive | TR-FRET interf inactive | LEDGF integ conf inactive
CCC(=O)N1C[C@@H](C)[C@H](OC)CN(C)C(=O)c2cc(NC(=O)Nc3cccc(F)c3)ccc2OC[C@@H]1C	none (no result: MBD2 DNA inh, UHRF1 binding, LEDGF integ inh)
CNC[C@@H]1OCCCC[C@@H](C)Oc2ccc(NS(=O)(=O)c3ccc(C)cc3)cc2C(=O)N([C@H](C)CO)C[C@@H]1C	none (no result: MBD2 DNA inh, UHRF1 binding, LEDGF integ inh)
C/C(C=Nn1c(-c2ccc(F)cc2)n[nH]c1=S)=C/c1ccco1	LEDGF integ inh 15 (no result: Casp6 inh) | IN multimer up inactive | TR-FRET interf inactive | LEDGF integ conf inactive
O=C(N/N=C/c1c(O)n(Cc2ccco2)c(=O)[nH]c1=O)c1ccccc1	UHRF1 binding 34, LEDGF integ inh 53 | IN multimer up 13 | TR-FRET interf inactive | LEDGF integ conf inactive
COc1cccc(-c2ccc3n(c2=O)C[C@@H]2[C@@H](CO)[C@H](C(=O)N(C)C)N(C(=O)C4CC4)[C@H]32)c1	none (no result: MBD2 DNA inh, UHRF1 binding, LEDGF integ inh)
Cc1nc(C)c(-c2csc(Nc3cccc(O)c3)n2)s1	none
CC(=O)c1ccc(S(=O)(=O)N2CCn3cccc3C2C)cc1 (configuration not stated)	none
CNC[C@@H]1Oc2ccc(NC(=O)C3CCCCC3)cc2C(=O)N([C@H](C)CO)C[C@@H]1C	none (no result: MBD2 DNA inh, UHRF1 binding, LEDGF integ inh)
